The target of assay [1] is T1, Inhibitor of nuclear factor kappa-B kinase subunit epsilon (Homo sapiens) (UniProt Q14164).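 Note: reported values are averaged percent inhibition figures against human IKKε.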
T1 sequence (whole entry): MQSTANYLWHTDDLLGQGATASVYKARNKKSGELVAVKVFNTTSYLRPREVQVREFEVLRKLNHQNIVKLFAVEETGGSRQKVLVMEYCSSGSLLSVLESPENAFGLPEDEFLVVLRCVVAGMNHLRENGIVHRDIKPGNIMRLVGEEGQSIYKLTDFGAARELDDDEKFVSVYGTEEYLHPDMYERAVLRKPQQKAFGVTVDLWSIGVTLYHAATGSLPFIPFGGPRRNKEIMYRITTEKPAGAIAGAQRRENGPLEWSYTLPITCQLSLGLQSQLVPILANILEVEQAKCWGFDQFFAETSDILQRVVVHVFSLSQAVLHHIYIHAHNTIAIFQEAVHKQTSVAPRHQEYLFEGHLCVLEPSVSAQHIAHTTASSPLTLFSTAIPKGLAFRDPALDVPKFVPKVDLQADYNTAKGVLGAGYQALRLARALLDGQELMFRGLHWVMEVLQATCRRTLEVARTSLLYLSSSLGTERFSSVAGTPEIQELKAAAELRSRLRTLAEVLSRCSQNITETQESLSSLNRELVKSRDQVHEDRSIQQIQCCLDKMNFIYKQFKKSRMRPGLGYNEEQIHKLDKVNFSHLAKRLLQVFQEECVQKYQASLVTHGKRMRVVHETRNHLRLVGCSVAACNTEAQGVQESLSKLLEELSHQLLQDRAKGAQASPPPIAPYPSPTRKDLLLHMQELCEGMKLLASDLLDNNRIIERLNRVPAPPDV
Conditions: at 1 µM.

Assay [2] deals with T2, Serine/threonine-protein kinase Nek1 (Homo sapiens) (UniProt Q96PY6).
T2 sequence (whole entry): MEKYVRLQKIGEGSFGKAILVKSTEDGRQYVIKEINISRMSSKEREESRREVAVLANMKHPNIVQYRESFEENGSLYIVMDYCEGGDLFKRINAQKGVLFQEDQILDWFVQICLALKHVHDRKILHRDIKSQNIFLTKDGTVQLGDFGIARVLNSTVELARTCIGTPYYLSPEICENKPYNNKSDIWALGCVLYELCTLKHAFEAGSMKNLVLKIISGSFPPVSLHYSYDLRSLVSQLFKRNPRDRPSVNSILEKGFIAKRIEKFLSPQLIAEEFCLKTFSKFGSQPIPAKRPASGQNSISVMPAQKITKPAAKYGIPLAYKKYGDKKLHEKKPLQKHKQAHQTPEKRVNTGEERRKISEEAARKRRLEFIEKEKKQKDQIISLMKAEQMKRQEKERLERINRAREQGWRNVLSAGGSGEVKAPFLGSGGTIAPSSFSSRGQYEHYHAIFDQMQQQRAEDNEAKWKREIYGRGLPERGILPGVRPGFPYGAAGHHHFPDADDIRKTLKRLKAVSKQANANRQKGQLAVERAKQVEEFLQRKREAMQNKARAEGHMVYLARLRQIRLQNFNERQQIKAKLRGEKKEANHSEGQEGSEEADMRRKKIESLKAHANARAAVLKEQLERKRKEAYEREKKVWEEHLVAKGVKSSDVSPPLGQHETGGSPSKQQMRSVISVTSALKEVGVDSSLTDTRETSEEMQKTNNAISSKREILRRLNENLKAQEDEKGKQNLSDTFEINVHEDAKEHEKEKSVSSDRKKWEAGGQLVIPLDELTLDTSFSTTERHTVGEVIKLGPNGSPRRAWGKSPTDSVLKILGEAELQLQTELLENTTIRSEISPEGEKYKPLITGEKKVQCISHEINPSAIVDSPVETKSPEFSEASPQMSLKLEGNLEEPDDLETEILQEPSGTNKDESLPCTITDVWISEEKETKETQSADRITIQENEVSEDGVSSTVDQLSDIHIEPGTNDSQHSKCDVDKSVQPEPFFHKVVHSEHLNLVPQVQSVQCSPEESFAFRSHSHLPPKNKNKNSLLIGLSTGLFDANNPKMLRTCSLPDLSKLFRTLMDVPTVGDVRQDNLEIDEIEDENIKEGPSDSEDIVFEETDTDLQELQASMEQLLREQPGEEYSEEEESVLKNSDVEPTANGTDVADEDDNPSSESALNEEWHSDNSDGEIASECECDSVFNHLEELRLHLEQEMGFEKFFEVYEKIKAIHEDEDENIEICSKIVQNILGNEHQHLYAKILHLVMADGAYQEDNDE
The conditions noted are these: at 0.1 µM.

Assay [3] has as its target T2, Serine/threonine-protein kinase Nek1 (Homo sapiens). Conditions: at 1 µM.
Assay [4] addresses T3, Serine/threonine-protein kinase Nek2 (Homo sapiens) (UniProt P51955).
T3 sequence (whole entry): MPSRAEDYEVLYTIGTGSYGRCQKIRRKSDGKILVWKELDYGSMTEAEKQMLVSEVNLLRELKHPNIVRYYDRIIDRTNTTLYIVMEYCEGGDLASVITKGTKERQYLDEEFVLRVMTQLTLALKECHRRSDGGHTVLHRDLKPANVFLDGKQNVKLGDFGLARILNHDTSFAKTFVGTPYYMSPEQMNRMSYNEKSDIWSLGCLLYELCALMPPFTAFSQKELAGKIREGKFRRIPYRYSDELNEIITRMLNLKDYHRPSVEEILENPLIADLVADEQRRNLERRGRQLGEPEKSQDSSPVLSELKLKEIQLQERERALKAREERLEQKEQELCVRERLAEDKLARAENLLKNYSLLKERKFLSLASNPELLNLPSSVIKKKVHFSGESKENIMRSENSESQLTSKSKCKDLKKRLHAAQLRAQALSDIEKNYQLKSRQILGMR
Conditions: at 0.1 µM.

Assay [5] addresses T3, Serine/threonine-protein kinase Nek2 (Homo sapiens). The conditions noted are these: at 1 µM.
Assay [6] addresses Serine/threonine-protein kinase Nek6 (Homo sapiens) (UniProt Q9HC98). The conditions noted are these: at 0.1 µM.
Assay [7] shares this target. Conditions: at 1 µM.
Assay [8] addresses Serine/threonine-protein kinase Nek7 (Homo sapiens) (UniProt Q8TDX7). Conditions: at 0.1 µM.
The target is the same in assay [9]. The conditions noted are these: at 1 µM.
Assay [10] deals with T4, Serine/threonine-protein kinase Nek9 (Homo sapiens) (UniProt Q8TD19).
T4 sequence (whole entry): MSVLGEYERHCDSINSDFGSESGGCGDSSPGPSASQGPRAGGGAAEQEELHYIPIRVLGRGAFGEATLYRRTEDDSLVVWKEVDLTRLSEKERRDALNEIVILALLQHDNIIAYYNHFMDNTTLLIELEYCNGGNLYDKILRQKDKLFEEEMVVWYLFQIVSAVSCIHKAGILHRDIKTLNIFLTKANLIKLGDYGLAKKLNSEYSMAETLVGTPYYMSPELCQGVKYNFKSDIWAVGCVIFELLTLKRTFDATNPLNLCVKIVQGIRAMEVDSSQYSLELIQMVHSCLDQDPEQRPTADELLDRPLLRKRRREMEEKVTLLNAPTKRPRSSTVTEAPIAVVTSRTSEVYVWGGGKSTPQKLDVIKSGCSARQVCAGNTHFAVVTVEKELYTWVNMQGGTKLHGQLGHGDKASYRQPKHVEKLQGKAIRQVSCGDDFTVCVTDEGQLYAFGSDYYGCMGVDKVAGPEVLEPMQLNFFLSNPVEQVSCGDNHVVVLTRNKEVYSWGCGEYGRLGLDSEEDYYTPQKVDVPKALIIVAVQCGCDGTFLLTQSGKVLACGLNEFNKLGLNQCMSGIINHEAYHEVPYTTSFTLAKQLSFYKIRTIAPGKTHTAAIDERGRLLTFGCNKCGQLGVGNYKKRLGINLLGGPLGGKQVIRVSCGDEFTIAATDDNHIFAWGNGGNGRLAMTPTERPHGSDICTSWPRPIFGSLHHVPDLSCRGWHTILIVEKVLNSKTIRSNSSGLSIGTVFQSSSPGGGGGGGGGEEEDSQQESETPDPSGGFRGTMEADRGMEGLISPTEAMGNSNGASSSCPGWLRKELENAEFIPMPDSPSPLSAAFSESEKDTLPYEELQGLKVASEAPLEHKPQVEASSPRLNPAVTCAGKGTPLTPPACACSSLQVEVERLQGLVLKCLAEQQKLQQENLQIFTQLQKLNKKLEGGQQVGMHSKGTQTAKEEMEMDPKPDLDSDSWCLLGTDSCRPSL
Conditions: at 0.1 µM.

Assay [11] deals with T4, Serine/threonine-protein kinase Nek9 (Homo sapiens). The conditions noted are these: at 1 µM.
Assay [12] deals with Serine/threonine-protein kinase PLK1 (Homo sapiens) (UniProt P53350). The conditions noted are these: at 0.1 µM.
The target is the same in assay [13]. Conditions: at 1 µM.
Assay [14] concerns the target T5, Dual specificity protein kinase TTK (Homo sapiens) (UniProt P33981).
T5 sequence (whole entry): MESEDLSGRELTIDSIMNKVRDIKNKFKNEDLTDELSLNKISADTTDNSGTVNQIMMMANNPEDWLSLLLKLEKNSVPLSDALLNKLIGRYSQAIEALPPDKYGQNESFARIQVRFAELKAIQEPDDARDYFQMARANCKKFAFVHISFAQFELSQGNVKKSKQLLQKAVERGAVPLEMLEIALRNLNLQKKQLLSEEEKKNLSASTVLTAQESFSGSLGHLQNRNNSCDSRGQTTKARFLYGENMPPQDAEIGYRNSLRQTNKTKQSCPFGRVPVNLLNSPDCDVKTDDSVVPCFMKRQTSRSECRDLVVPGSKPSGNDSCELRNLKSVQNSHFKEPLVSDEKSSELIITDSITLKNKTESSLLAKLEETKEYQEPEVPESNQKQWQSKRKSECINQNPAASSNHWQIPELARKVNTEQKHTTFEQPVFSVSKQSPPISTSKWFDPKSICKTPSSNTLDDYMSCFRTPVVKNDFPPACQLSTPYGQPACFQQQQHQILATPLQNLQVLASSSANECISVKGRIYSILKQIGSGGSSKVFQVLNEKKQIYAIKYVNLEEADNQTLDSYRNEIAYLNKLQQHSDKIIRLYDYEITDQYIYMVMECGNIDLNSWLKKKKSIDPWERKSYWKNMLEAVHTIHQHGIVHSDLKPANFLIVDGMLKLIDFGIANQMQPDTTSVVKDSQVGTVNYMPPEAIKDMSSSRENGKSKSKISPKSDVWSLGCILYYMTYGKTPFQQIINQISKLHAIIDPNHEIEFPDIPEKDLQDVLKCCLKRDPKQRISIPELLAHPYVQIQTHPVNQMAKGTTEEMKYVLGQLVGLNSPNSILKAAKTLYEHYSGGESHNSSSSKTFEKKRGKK
Conditions: at 0.1 µM.

Assay [15] concerns T6, Receptor-type tyrosine-protein kinase FLT3 (Homo sapiens), P36888 [D835Y].
T6 sequence (whole entry): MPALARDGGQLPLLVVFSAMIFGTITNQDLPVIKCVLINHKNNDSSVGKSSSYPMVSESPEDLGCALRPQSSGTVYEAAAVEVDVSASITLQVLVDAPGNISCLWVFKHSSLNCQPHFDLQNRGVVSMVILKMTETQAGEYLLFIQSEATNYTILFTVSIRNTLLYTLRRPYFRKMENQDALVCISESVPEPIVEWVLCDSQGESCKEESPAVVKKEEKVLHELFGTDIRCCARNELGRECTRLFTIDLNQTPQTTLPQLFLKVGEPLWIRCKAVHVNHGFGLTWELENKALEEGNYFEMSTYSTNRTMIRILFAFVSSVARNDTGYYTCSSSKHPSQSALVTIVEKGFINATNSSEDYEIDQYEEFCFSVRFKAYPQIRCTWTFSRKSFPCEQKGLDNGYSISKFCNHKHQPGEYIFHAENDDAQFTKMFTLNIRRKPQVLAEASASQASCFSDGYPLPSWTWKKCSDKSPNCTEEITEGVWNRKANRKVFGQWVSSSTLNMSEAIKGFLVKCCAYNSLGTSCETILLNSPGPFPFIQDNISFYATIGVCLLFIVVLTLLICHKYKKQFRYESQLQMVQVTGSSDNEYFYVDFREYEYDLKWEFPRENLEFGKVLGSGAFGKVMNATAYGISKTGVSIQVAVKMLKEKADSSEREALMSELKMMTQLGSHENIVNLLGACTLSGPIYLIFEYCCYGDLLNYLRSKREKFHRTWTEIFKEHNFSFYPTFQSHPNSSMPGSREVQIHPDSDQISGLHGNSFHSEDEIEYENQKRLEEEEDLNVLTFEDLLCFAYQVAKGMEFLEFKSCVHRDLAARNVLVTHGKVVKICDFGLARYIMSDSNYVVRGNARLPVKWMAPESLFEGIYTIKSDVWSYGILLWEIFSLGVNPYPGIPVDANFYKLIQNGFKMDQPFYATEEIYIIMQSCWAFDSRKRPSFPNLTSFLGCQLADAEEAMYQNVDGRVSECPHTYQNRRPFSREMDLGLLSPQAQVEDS
The conditions noted are these: at 1 µM.

In assay [16] the target is Vascular endothelial growth factor receptor 3 (Homo sapiens) (UniProt P35916). Conditions: at 0.1 µM.
The target is the same in assay [17]. Conditions: at 1 µM.
Assay [18] deals with Macrophage colony-stimulating factor 1 receptor (Homo sapiens) (UniProt P07333). The conditions noted are these: at 0.1 µM.
Assay [19] shares this target. The conditions noted are these: at 1 µM.
Assay [20] addresses Tyrosine-protein kinase Fyn (Homo sapiens) (UniProt P06241). The conditions noted are these: at 0.1 µM.

Data on one compound can be found in ChEMBL document CHEMBL1961873, “Compounds: GSK PKIS; Assays: Nanosyn kinase panel” (2012).

Chain of Serine/threonine-protein kinase PLK1 (Homo sapiens) (P53350 whole entry): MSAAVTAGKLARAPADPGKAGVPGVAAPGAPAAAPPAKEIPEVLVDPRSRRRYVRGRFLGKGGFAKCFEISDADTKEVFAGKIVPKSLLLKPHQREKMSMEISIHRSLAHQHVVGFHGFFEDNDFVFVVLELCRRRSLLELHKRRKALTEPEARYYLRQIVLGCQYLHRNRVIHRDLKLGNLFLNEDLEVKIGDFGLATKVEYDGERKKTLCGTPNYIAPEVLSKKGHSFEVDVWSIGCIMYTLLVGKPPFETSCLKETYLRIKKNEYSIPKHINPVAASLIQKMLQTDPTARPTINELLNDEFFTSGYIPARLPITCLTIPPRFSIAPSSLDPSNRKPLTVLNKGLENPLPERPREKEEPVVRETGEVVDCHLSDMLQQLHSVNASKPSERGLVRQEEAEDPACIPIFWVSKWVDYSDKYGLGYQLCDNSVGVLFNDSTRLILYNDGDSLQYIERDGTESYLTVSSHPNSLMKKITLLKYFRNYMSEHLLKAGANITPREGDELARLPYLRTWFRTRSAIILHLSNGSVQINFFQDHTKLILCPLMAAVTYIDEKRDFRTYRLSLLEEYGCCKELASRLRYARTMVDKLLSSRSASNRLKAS
Chain of Serine/threonine-protein kinase Nek7 (Homo sapiens) (Q8TDX7 whole entry, looked up): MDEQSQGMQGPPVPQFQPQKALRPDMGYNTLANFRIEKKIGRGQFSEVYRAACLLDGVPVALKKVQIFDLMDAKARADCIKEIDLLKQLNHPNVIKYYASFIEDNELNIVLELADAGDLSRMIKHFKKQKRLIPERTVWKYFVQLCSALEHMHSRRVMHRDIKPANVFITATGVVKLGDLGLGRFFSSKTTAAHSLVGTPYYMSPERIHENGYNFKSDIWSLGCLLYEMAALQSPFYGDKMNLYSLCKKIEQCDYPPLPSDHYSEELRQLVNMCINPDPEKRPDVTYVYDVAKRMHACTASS
Chain of Macrophage colony-stimulating factor 1 receptor (Homo sapiens) (P07333 whole entry): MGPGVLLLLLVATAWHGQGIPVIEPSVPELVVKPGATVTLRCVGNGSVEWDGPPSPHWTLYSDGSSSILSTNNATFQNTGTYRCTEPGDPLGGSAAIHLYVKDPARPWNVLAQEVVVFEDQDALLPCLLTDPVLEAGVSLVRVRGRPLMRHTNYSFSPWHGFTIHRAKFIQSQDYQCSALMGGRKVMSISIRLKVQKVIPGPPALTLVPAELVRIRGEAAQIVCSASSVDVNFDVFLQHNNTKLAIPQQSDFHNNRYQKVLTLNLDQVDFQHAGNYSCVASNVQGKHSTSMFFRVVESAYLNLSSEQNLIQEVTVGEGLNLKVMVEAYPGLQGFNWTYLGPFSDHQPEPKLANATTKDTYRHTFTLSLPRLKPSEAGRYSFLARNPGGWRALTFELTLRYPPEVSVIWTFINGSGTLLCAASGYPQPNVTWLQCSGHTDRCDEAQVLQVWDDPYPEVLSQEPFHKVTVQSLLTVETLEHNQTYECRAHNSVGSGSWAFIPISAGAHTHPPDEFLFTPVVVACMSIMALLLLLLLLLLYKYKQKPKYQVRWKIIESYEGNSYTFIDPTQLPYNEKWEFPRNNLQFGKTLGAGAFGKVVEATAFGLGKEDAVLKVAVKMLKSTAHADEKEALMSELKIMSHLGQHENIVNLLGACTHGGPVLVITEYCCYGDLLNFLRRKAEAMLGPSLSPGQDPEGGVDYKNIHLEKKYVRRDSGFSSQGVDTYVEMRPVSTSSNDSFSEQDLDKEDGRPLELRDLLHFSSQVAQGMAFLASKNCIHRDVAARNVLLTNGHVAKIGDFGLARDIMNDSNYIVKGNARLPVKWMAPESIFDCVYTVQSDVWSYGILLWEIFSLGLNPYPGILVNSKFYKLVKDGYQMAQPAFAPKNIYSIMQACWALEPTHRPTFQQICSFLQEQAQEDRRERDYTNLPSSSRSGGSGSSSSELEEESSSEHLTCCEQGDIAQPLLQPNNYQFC
Chain of Serine/threonine-protein kinase Nek6 (Homo sapiens) (Q9HC98 whole entry): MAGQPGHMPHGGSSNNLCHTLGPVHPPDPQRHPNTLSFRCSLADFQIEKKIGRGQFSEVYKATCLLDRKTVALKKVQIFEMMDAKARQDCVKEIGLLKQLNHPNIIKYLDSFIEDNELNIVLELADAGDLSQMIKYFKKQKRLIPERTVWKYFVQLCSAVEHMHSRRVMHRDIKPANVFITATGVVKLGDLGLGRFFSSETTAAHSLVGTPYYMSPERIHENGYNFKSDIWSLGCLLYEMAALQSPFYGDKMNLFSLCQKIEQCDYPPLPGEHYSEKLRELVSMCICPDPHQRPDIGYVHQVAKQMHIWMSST
Chain of Vascular endothelial growth factor receptor 3 (Homo sapiens) (P35916 whole entry): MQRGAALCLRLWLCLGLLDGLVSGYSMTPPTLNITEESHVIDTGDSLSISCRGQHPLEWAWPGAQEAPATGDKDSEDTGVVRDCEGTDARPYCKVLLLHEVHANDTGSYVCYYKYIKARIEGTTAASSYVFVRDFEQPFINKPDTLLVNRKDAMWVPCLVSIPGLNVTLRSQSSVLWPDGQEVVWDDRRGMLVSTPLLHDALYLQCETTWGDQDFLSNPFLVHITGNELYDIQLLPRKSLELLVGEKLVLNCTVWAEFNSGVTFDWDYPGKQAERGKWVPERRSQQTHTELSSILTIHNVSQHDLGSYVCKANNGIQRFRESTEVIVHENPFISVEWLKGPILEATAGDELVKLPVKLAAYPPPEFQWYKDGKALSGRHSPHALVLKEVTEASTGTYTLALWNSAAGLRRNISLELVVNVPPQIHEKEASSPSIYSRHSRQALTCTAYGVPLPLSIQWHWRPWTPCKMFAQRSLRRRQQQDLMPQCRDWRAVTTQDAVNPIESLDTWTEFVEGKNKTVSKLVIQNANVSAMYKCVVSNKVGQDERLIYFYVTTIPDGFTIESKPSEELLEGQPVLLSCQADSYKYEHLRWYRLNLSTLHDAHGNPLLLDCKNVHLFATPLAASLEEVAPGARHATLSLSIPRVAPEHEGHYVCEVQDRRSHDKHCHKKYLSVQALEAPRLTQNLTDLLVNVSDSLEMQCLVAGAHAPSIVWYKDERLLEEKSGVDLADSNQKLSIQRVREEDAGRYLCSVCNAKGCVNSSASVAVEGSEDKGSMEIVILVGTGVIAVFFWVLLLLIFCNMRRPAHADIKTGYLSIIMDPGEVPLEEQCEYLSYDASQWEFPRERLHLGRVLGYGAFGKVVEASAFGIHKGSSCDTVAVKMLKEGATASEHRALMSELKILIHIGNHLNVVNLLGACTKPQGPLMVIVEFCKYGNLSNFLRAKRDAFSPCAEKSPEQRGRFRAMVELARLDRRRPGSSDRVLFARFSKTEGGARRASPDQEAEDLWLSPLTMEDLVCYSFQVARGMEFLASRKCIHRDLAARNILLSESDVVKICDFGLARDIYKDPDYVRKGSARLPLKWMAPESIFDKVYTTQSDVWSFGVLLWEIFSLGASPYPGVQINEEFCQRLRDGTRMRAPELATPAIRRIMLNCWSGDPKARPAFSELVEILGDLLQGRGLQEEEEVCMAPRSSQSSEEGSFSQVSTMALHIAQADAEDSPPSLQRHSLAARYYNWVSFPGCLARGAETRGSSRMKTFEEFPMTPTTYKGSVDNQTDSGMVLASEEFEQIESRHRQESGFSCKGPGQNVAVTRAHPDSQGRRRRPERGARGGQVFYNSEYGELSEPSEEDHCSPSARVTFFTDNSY
Chain of Tyrosine-protein kinase Fyn (Homo sapiens) (P06241 2-537 limits assumed): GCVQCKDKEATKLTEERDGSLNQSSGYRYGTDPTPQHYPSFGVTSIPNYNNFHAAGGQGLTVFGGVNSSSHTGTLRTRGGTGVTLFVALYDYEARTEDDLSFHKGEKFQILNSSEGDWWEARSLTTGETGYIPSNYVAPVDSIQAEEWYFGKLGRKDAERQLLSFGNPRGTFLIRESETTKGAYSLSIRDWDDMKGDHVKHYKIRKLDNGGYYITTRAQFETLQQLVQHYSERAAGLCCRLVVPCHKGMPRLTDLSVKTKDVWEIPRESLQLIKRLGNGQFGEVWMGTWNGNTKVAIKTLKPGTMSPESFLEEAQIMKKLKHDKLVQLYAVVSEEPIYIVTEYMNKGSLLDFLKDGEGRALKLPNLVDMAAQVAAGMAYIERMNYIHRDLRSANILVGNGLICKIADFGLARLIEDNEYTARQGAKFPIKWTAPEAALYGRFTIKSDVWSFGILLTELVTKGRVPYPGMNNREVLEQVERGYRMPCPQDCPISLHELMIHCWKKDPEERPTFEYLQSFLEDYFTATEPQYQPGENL

The term inhibition denotes the drop in the measured response relative to a control, in per cent. In the case of `OCc1ccc(-c2nc(-c3ccccn3)c(-c3ccc4c(c3)OCO4)[nH]2)cc1`, the inhibition was determined as 5.41% in assay [1]; 2.17% in assay [2]; 2.95% in [3]; 5.76% in [4]; 4.54% in assay [5]; 2.18% in assay [6]. Also, the inhibition in assay [7] was 0.25%; in assay [8] it was 3.26%; in [9] it was 2.28%; in assay [10] it was 5.12%; in [11] it was 2.88%; in [12], 3.56%. In addition, the inhibition in assay [13] was 4.3%; in assay [14] it was 7.41%; in assay [15] it was -0.9%; in [16] it was 1.47%; in assay [17] it was -0.57%; in assay [18] it was 3.57%. The inhibition was found to be 4.35% in assay [19] and 2.25% in [20].
